Source: PubChem (several laboratories)
BoNT-F LC inh – inhibitors of Botulinum neurotoxin F light chain protease; Multiplex microsphere protease cleavage assay, flow cytometry; inhibition, % at 10 µM; 360,000 tested, 0.22% active; AID 588497; in the data active = inhibition above about 35%, passing the limit was not always enough; inconclusive = no clear call, values can overlap the other calls
MazEF act – MazEF (E. coli) toxin RNase activation; FAM/BHQ RNA-DNA oligo cleavage fluorescence, 5 h; activation, % at 20 µM; 350,000 tested, 0.32% active; AID 504720; in the data active = activation above about 50%
Bead autofluor – flagged as autofluorescent in microsphere protease counterscreen; compound autofluorescence counterscreen, microsphere flow cytometry; hits give high values; fluorescence intensity (no concentration beside the values); 360,000 tested, 3.1% active; AID 624483; in the data active = fluorescence intensity above about 16000; inconclusive = no clear call, values can overlap the other calls
Anthrax LF prot – inhibitors of Bacillus anthracis lethal factor protease. multiplex microsphere protease cleavage assay, LF. inhibition, % at 10 µM. 360,000 tested, 0.12% active. AID 588501
BoNT-A LC inh2 – blocks Botulinum neurotoxin A light chain protease; multiplex microsphere protease substrate cleavage, flow cytometry; inhibition, % at 10 µM; 360,000 tested, 0.17% active
Hits are given with their value; i = inactive; ? = inconclusive; nt = not tested or not shown; ! = repeats disagree. An excerpt weighted towards active compounds, which were near 3.7% of everything screened. Cut-off read from the data, not from the text of the source, unless noted: active = inhibition above about 30%; inconclusive = no clear call, values can overlap the other calls; inactive = below that.

SMILES | BoNT-F LC inh | MazEF act | Bead autofluor | Anthrax LF prot | BoNT-A LC inh2
C[C@@H]1CN([C@@H](C)CO)C(=O)c2cc(NC(=O)Nc3ccccc3)ccc2O[C@@H](C)CCCCO[C@H]1CN(C)C(=O)Nc1ccc(C(F)(F)F)cc1 | i | i | i | i | i
Cc1cccc(C)c1NC(=O)Cn1nc(-c2ccc(Cl)s2)ccc1=O | i | i | i | i | i
Cn1ncc2c(N3CCN(c4ccccc4F)CC3)ncnc21 | i | i | 16585 | i | ?
CCc1nc2c(OCC3CCCCC3)cccn2c1N(C)C(=O)c1ccc(C)cc1 | i | nt | i | i | i
CC1CCCC(C(=O)O)N1C(=O)CCSC(=O)c1ccccc1 (centres undefined) | i | i | 22094 | i | i
Cc1cc(C(F)(F)F)nc(SCC(=O)c2cccc([N+](=O)[O-])c2)n1 | i | i | 17551 | i | i
COc1ccc(NC(=O)Nc2cc(C)ccc2OC(F)F)c(OC)c1 | i | i | 22223 | i | i
COc1ccc(N2CC2c2ccncc2)cc1 (centres undefined) | i | i | i | i | i
CCC(=O)N1CCN(c2ccc(Cl)cc2NC(=O)c2ccc(N3CCCC3)c([N+](=O)[O-])c2)CC1 | i | i | 18754 | i | i
N#Cc1ccccc1NC(=O)COC(=O)/C=C/c1ccc(S(=O)(=O)N2CCOCC2)cc1 | i | i | i | i | i
COCCOC(=O)C1=C(C)Nc2nc(C)nn2C1c1ccc(F)cc1 (centres undefined) | i | i | 18889! | i | ?
CC(NC(=O)C1CCN(S(=O)(=O)c2ccc3nc4c(c(C(=O)O)c3c2)CCCC4)CC1)c1ccccc1 (centres undefined) | i | i | i | i | i
C[C@H](CO)N1C[C@H](C)[C@@H](CN(C)C(=O)Nc2cccc(F)c2)Oc2ncc(Br)cc2C1=O | i | i | i | i | i
COC(=O)c1ccc(NC(=O)CSCc2ccccc2C)cc1 | i | i | 22086 | i | i
CCOc1ccc(CNC(=O)CCn2c(=O)oc3ccccc32)cc1 | i | i | 16172 | i | i
Cc1nnc(SCC(=O)NCc2ccc(F)cc2)[nH]c1=O | i | i | i | i | i
COc1ccccc1-n1nnnc1SC(C)C(=O)NC1CCCC1 (centres undefined) | i | i | ? | i | i
O=C(COC(=O)c1ccccc1Br)NCCc1ccc(F)cc1 | 43 | i | i | i | i
COCCn1c(-c2ccc(OC)cc2)nc2oc3cc(OC)ccc3c(=O)c2c1=O | i | i | 20954 | i | i
O=C(Nc1ccc(N2CCOCC2)cc1)c1cccc(S(=O)(=O)N2CCCC2)c1 | i | i | 25105 | i | i
COc1ccc(NC(=O)c2ccc(-n3cccn3)nc2)cc1 | i | i | 22260 | i | i
CCN(CC)C(=O)CSc1nc2c(sc(=S)n2Cc2ccco2)c(=O)n1-c1ccccc1 | i | i | 20976 | i | i
CCCn1c(N)c(N(CCOC)C(=O)Cc2ccc(S(=O)(=O)N3CCOCC3)s2)c(=O)[nH]c1=O | i | nt | ? | i | i
CCOc1ccc(C(=O)Nc2ccccc2N2CCN(C(=O)c3ccccc3)CC2)cc1[N+](=O)[O-] | i | i | i | i | i
CCN(CC)c1ccc2cc(C(=O)NCc3ccc(F)cc3)c(=N)oc2c1 | i | nt | i | i | i
SMILES | BoNT-F LC inh | MazEF act | Bead autofluor | Anthrax LF prot | BoNT-A LC inh2
O=C(CN1C(=O)NC2(CCc3ccccc32)C1=O)Nc1ccc(Cl)cc1F (centres undefined) | i | i | i | i | i
O=S(=O)(c1cccc(-c2nc3ccccc3s2)c1)N1CCCC1 | i | i | 23878 | i | i
Cc1ccc(O)c(CNc2nc3ccccc3n2C(C)C)c1 | 38 | i | i | i | i
COCC(=O)NC1CCN(CC(=O)Nc2ccccc2[N+](=O)[O-])CC1 | i | i | i | i | i
O=C(/C=C/c1ccc(-c2ccccc2)o1)c1ccccc1 | i | i | i | 31.3 | 63.0
Cc1ccc2c(CNCc3ccco3)cc(=O)oc2c1 | i | i | 23320 | i | i
Cc1nc2c(=O)[nH]n(C)c2nc1C | i | i | i | i | i
O=C(c1cc(Cl)cc(Cl)c1)N1CCOCC1 | i | i | 20304 | i | i
O=C(O)c1cc(-c2ccccn2)n[nH]1 | i | i | 22786 | i | i
O=C(Nc1ccnc(-c2cccnc2)n1)c1cccc(Cl)c1Cl | i | i | 22659 | i | i
O=C(c1ccco1)N1CCN(Cc2nc3ccccc3c(=O)n2-c2ccc(F)cc2)CC1 | i | i | 22917 | i | i
CN(CC(=O)Nc1ccc(N2CCOCC2)cc1)C(=O)c1cc2c(s1)CCCC2 | i | i | i | i | i
N#CC1=C(N)SC(N)=C(C#N)C1C1C=CCCC1 (centres undefined) | i | i | 19353 | i | i
CC1(C)C(=O)OC(C(=O)c2ccc(Cl)cc2)C(C)(C)C1=O (centres undefined) | i | i | i | i | i
O=C(CN(Cc1cccs1)C(=O)CNS(=O)(=O)c1ccc(Cl)cc1)NCc1ccco1 | i | i | 21887 | i | ?
Cc1ccc(C(=O)N/C(=C/c2ccc(-c3cc(C(F)(F)F)ccc3Cl)o2)C(=O)NCc2cccnc2)cc1 | i | i | i | i | i
COC(=O)c1ccc(NC(=O)CSCc2ccc(C)cc2)cc1 | i | i | 22818 | i | i
CC1=NN(c2nc(N)nc(/C(C#N)=C/c3ccc([N+](=O)[O-])o3)n2)C(C)(C)C1 | i | i | i | i | i
COc1ccc(NC(=O)C2CCCN2S(=O)(=O)c2ccc3c(c2)C(C)(C)C(=O)N3C)cc1 (centres undefined) | i | nt | i | i | i
CCN(CC)C(=O)CSCc1cnn(-c2ccccc2)c1-n1cccc1 | i | i | 22480 | i | ?
COc1ccc(-c2csc(NC(=O)c3c(C)noc3C)n2)cc1OC | i | i | i | i | i
CC1(C)CC(=O)C=C(Nc2ccccn2)C1 | i | i | 21302 | i | ?
CC1=CC(=O)N(c2ccc(C)cc2)C1c1ccc(Cl)cc1 (centres undefined) | i | i | i | i | i
C/C(=N/NC(=O)c1sc(NS(=O)(=O)c2ccccc2)nc1C)c1sc(N)nc1C | i | i | i | i | i
CC1(C)CC(=O)C2=C(C1)NC(=O)CC2 | i | nt | i | i | i
SMILES | BoNT-F LC inh | MazEF act | Bead autofluor | Anthrax LF prot | BoNT-A LC inh2
CCOC(=O)c1nc(C)n(-c2ccc(Cl)cc2)n1 | i | i | i | i | i
Cc1cccc(CN2CCN(CC(=O)O)C2=O)c1 | i | i | 19589 | i | i
O=C(CNc1ccc(Br)cc1)Nc1ccc(S(=O)(=O)N2CCCCC2)cc1 | i | i | i | i | i
O=C(C1CCN(S(=O)(=O)c2cccs2)CC1)N1CCN(c2ccccc2)CC1 | i | i | 16746 | i | i
Cc1ccc(S(=O)(=O)N2CCC(C(=O)OCC(=O)N(CC(C)C)C3CCS(=O)(=O)C3)CC2)cc1C (centres undefined) | nt | i | nt | nt | nt
Cc1c2ccccc2nc2c(F)c(NCCO)c(F)c(F)c12 | i | 63 | i | i | i
CCCNC(=O)COc1ccc(S(=O)(=O)Nc2ccc(C)cc2)cc1 | i | i | 22233 | i | i
CCCCn1nnc(NC(=O)CCC)n1 | i | i | 19212 | i | i
Cc1ccc2c(c1)CCCN2C(=O)c1cc(C)c(C)s1 | i | i | i | i | i
Cn1c(SCC(=O)N2CCOCC2)nnc1-c1ccc(Cl)cc1Cl | i | i | 23071 | i | i
Clc1ccc(CSc2snnc2-c2ccccc2)cc1 | ? | i | ? | ? | ?
Cc1c(N=C2N=C(NC(=O)Nc3ccc(Cl)cc3)c3ccccc32)c(=O)n(-c2ccccc2)n1C | i | 88 | i | i | i
CCOc1ccc(-c2c[n+](=O)c3c(n2[O-])CCCC3)c(OCC)c1 | i | i | 19889 | i | i
